# Experiments:
# Assay in all cases: PBM; 200 nM protein, PBS
# Settings in all cases: dsDNA, one strand shown
# [1] = target: NKX2-5 (Homo sapiens, UniProt P52952 125-210, R139K)
# [2] = target: NKX2-5 (Homo sapiens, UniProt P52952 125-210)
# [3] = target: NKX3-2 (Homo sapiens, UniProt P78367 192-278, P234S)
# [4] = target: NKX3-2 (Homo sapiens, UniProt P78367 192-278)
# [5] = target: PITX2 (Homo sapiens, UniProt Q99697 72-157)
# [6] = target: T1, NKX2-6 (Homo sapiens, UniProt A6NCS4 118-204, F151L)
# T1 sequence: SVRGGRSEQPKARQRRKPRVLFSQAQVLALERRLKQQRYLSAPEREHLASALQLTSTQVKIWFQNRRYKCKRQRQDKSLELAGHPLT
# Sequence of NKX2-5 (Homo sapiens, UniProt P52952 125-210) (P52952 125-210): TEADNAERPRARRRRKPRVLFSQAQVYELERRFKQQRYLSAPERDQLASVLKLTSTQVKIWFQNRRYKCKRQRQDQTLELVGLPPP
# Sequence of NKX2-5 (Homo sapiens, UniProt P52952 125-210, R139K) (P52952 125-210 R139K): as the sequence (P52952 125-210) above, with R15K counted along it
# Sequence of NKX3-2 (Homo sapiens, UniProt P78367 192-278, P234S) (P78367 192-278 P234S): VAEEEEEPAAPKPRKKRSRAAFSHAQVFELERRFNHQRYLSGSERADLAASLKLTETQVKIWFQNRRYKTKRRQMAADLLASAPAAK
# Sequence of NKX3-2 (Homo sapiens, UniProt P78367 192-278) (P78367 192-278): as the sequence (P78367 192-278 P234S) above, with S43P counted along it
sequence,measurement,setting,value
AAAGTGCC,binding signal,[1],"11.6 upbm affinity estimate (log intensity, higher = more binding, comparable within an allelic series)"
same,binding signal,[2],"11.7 upbm affinity estimate (log intensity, higher = more binding, comparable within an allelic series)"
ACGTCCCG,binding signal,[1],"8.76 upbm affinity estimate (log intensity, higher = more binding, comparable within an allelic series)"
same,binding signal,[2],"8.79 upbm affinity estimate (log intensity, higher = more binding, comparable within an allelic series)"
CGGCCAGC,binding signal,[1],"8.6 upbm affinity estimate (log intensity, higher = more binding, comparable within an allelic series)"
same,binding signal,[2],"8.71 upbm affinity estimate (log intensity, higher = more binding, comparable within an allelic series)"
CAGTTGGC,binding signal,[1],"8.87 upbm affinity estimate (log intensity, higher = more binding, comparable within an allelic series)"
same,binding signal,[2],"8.7 upbm affinity estimate (log intensity, higher = more binding, comparable within an allelic series)"
CGCGCAGC,binding signal,[1],"8.7 upbm affinity estimate (log intensity, higher = more binding, comparable within an allelic series)"
same,binding signal,[2],"8.72 upbm affinity estimate (log intensity, higher = more binding, comparable within an allelic series)"
ACCAAACC,binding signal,[1],"8.82 upbm affinity estimate (log intensity, higher = more binding, comparable within an allelic series)"
same,binding signal,[2],"8.9 upbm affinity estimate (log intensity, higher = more binding, comparable within an allelic series)"
GCCGGCAA,binding signal,[1],"9.18 upbm affinity estimate (log intensity, higher = more binding, comparable within an allelic series)"
same,binding signal,[2],"8.86 upbm affinity estimate (log intensity, higher = more binding, comparable within an allelic series)"
ACCGGAGC,binding signal,[1],"8.8 upbm affinity estimate (log intensity, higher = more binding, comparable within an allelic series)"
same,binding signal,[2],"8.81 upbm affinity estimate (log intensity, higher = more binding, comparable within an allelic series)"
ACGGTCCA,binding signal,[1],"8.85 upbm affinity estimate (log intensity, higher = more binding, comparable within an allelic series)"
same,binding signal,[3],"10.5 upbm affinity estimate (log intensity, higher = more binding, comparable within an allelic series)"
same,binding signal,[2],"8.85 upbm affinity estimate (log intensity, higher = more binding, comparable within an allelic series)"
same,binding signal,[4],"10.5 upbm affinity estimate (log intensity, higher = more binding, comparable within an allelic series)"
ACAGCGCC,binding signal,[1],"8.89 upbm affinity estimate (log intensity, higher = more binding, comparable within an allelic series)"
same,binding signal,[2],"8.85 upbm affinity estimate (log intensity, higher = more binding, comparable within an allelic series)"
CACTAAAG,binding signal,[1],"10.9 upbm affinity estimate (log intensity, higher = more binding, comparable within an allelic series)"
same,binding signal,[2],"10.8 upbm affinity estimate (log intensity, higher = more binding, comparable within an allelic series)"
GGCAAGCC,binding signal,[1],"8.94 upbm affinity estimate (log intensity, higher = more binding, comparable within an allelic series)"
same,binding signal,[2],"8.92 upbm affinity estimate (log intensity, higher = more binding, comparable within an allelic series)"
AGTACTCG,binding signal,[1],"11.5 upbm affinity estimate (log intensity, higher = more binding, comparable within an allelic series)"
same,binding signal,[2],"11.3 upbm affinity estimate (log intensity, higher = more binding, comparable within an allelic series)"
CCCGAGGC,binding signal,[1],"9.04 upbm affinity estimate (log intensity, higher = more binding, comparable within an allelic series)"
same,binding signal,[5],"8.01 upbm affinity estimate (log intensity, higher = more binding, comparable within an allelic series)"
same,binding signal,[3],"10.3 upbm affinity estimate (log intensity, higher = more binding, comparable within an allelic series)"
same,binding signal,[2],"9.06 upbm affinity estimate (log intensity, higher = more binding, comparable within an allelic series)"
same,binding signal,[4],"10.4 upbm affinity estimate (log intensity, higher = more binding, comparable within an allelic series)"
CGCGAGCC,binding signal,[1],"8.97 upbm affinity estimate (log intensity, higher = more binding, comparable within an allelic series)"
same,binding signal,[2],"8.93 upbm affinity estimate (log intensity, higher = more binding, comparable within an allelic series)"
TGCGCGCA,binding signal,[1],"9.19 upbm affinity estimate (log intensity, higher = more binding, comparable within an allelic series)"
same,binding signal,[2],"9.1 upbm affinity estimate (log intensity, higher = more binding, comparable within an allelic series)"
CACTAAGC,binding signal,[1],"10.7 upbm affinity estimate (log intensity, higher = more binding, comparable within an allelic series)"
same,binding signal,[2],"10.6 upbm affinity estimate (log intensity, higher = more binding, comparable within an allelic series)"
CACTACAC,binding signal,[1],"10.6 upbm affinity estimate (log intensity, higher = more binding, comparable within an allelic series)"
same,binding signal,[2],"10.7 upbm affinity estimate (log intensity, higher = more binding, comparable within an allelic series)"
CAAGTGCC,binding signal,[1],"12.3 upbm affinity estimate (log intensity, higher = more binding, comparable within an allelic series)"
same,binding signal,[6],"10.6 upbm affinity estimate (log intensity, higher = more binding, comparable within an allelic series)"
TCTGCAGA,binding signal,[1],"9.09 upbm affinity estimate (log intensity, higher = more binding, comparable within an allelic series)"
same,binding signal,[2],"9.04 upbm affinity estimate (log intensity, higher = more binding, comparable within an allelic series)"
ACCGCGGG,binding signal,[1],"8.49 upbm affinity estimate (log intensity, higher = more binding, comparable within an allelic series)"
same,binding signal,[2],"8.44 upbm affinity estimate (log intensity, higher = more binding, comparable within an allelic series)"
ACTGGCCC,binding signal,[1],"8.91 upbm affinity estimate (log intensity, higher = more binding, comparable within an allelic series)"
same,binding signal,[2],"8.87 upbm affinity estimate (log intensity, higher = more binding, comparable within an allelic series)"
CGCCAGGA,binding signal,[1],"8.64 upbm affinity estimate (log intensity, higher = more binding, comparable within an allelic series)"
same,binding signal,[2],"8.64 upbm affinity estimate (log intensity, higher = more binding, comparable within an allelic series)"
CCCGTCAG,binding signal,[1],"9.01 upbm affinity estimate (log intensity, higher = more binding, comparable within an allelic series)"
same,binding signal,[2],"9.04 upbm affinity estimate (log intensity, higher = more binding, comparable within an allelic series)"
CCCTGGGC,binding signal,[1],"8.86 upbm affinity estimate (log intensity, higher = more binding, comparable within an allelic series)"
same,binding signal,[2],"8.96 upbm affinity estimate (log intensity, higher = more binding, comparable within an allelic series)"
CGGTTTGC,binding signal,[1],"8.63 upbm affinity estimate (log intensity, higher = more binding, comparable within an allelic series)"
same,binding signal,[2],"8.59 upbm affinity estimate (log intensity, higher = more binding, comparable within an allelic series)"
CAATACTC,binding signal,[1],"10.2 upbm affinity estimate (log intensity, higher = more binding, comparable within an allelic series)"
same,binding signal,[2],"10.2 upbm affinity estimate (log intensity, higher = more binding, comparable within an allelic series)"
CTGATCAG,binding signal,[1],"8.97 upbm affinity estimate (log intensity, higher = more binding, comparable within an allelic series)"
same,binding signal,[2],"8.87 upbm affinity estimate (log intensity, higher = more binding, comparable within an allelic series)"
ATACTCCA,binding signal,[1],"10.6 upbm affinity estimate (log intensity, higher = more binding, comparable within an allelic series)"
same,binding signal,[2],"10.4 upbm affinity estimate (log intensity, higher = more binding, comparable within an allelic series)"
CCCTTAAC,binding signal,[1],"10.9 upbm affinity estimate (log intensity, higher = more binding, comparable within an allelic series)"
same,binding signal,[2],"10.8 upbm affinity estimate (log intensity, higher = more binding, comparable within an allelic series)"
GGCTATTA,binding signal,[1],"10.7 upbm affinity estimate (log intensity, higher = more binding, comparable within an allelic series)"
same,binding signal,[2],"10.6 upbm affinity estimate (log intensity, higher = more binding, comparable within an allelic series)"
ACTAGTAC,binding signal,[1],"10.7 upbm affinity estimate (log intensity, higher = more binding, comparable within an allelic series)"
same,binding signal,[2],"10.7 upbm affinity estimate (log intensity, higher = more binding, comparable within an allelic series)"
AGCCACTC,binding signal,[1],"11.6 upbm affinity estimate (log intensity, higher = more binding, comparable within an allelic series)"
same,binding signal,[2],"11.5 upbm affinity estimate (log intensity, higher = more binding, comparable within an allelic series)"
CGGGTGGC,binding signal,[1],"8.45 upbm affinity estimate (log intensity, higher = more binding, comparable within an allelic series)"
same,binding signal,[2],"8.57 upbm affinity estimate (log intensity, higher = more binding, comparable within an allelic series)"
AGGCGAGC,binding signal,[1],"9.02 upbm affinity estimate (log intensity, higher = more binding, comparable within an allelic series)"
same,binding signal,[2],"8.95 upbm affinity estimate (log intensity, higher = more binding, comparable within an allelic series)"
ACTTATCG,binding signal,[1],"11.2 upbm affinity estimate (log intensity, higher = more binding, comparable within an allelic series)"
same,binding signal,[2],"11.2 upbm affinity estimate (log intensity, higher = more binding, comparable within an allelic series)"
AATAGTCT,binding signal,[1],"10.6 upbm affinity estimate (log intensity, higher = more binding, comparable within an allelic series)"
same,binding signal,[2],"10.7 upbm affinity estimate (log intensity, higher = more binding, comparable within an allelic series)"
CCCTTGAC,binding signal,[1],"11.1 upbm affinity estimate (log intensity, higher = more binding, comparable within an allelic series)"
same,binding signal,[2],"11.1 upbm affinity estimate (log intensity, higher = more binding, comparable within an allelic series)"
CACAAGAG,binding signal,[1],"11.1 upbm affinity estimate (log intensity, higher = more binding, comparable within an allelic series)"
same,binding signal,[2],"11 upbm affinity estimate (log intensity, higher = more binding, comparable within an allelic series)"
GCAGACCA,binding signal,[1],"9.14 upbm affinity estimate (log intensity, higher = more binding, comparable within an allelic series)"
same,binding signal,[2],"9.12 upbm affinity estimate (log intensity, higher = more binding, comparable within an allelic series)"

# From publication PMC11006913
